# The supplement of paper PMC10338343
# ± gives the standard deviation. The full ranking holds about 6,600 sequences; the median of “pre-steady-state target cleavage rate” is about 0.07, and the highest 2% start at about 0.72. What follows is part of a selection rich in the highest values, with near analogues and random picks from the rest.
# Tested on: MIWI (PIWIL1) piRISC loaded with Kctd7 piRNA (30 nt)
# Assay: pre-steady-state target cleavage rate (min^-1); MIWI and MILI are mouse PIWI proteins and EfPiwi is from a freshwater sponge; tags in brackets are library labels; higher = faster piRNA-guided slicing of the target
# Settings: guide: Kctd7 piRNA 5'p-UGUUAAUCUCUCAGAGAAGGUGACAGUGAU; auxiliary factor: 500 nM mouse GTSF1
# Procedure: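 Cleave-'n-Seq: a library of target RNAs (target site embedded in constant flanks, ACAGCATTCCGCGTTAGTGATATCCG... 5' flank; DNA-blocked outside the site) at 0.1 nM was incubated with 1 nM active mouse MILI or MIWI piRISC (synthetic 5'-monophosphorylated piRNA guide) with or without 500 nM mouse GTSF1 at 33 °C for 1 min to 16 h. Uncleaved targets were sequenced and normalised to non-target controls, and the pooled three trials were fitted to a burst-and-steady-state model to give the pre-steady-state cleavage rate (min^-1; k3 is constrained to at most 1e-4). Sequence is the target site only; target names encode pairing extent (gX:gY) and contiguous / 1-mismatch / 2-mismatch / bulge geometry. Fits with R² ≤ 0 are excluded.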
row,Sequence,pre-steady-state target cleavage rate
1,UAGUCUCUCACGUUCUCUGAGAGAUUAACA,0.0195 ± 0.0042
2,UAGUGACUCACGUUCUCUGACAGAUUAACA,0.00367 ± 0.0032
3,UACACUGAGACCUUCUCUGAGAGAUAUUGA,0.0195 ± 0.0074
4,UAGUCUGACACCUUGUCUGAGAGAUUAACA,0.164 ± 0.022
5,UUCACUGUCACCGUUCUCUGAGAGAUUAACA,0.729 ± 0.032
6,UACGCUGUCACCUUCUCUGAGAGAUUAACA,0.745 ± 0.038
7,UAGACUGUCGACCUUCUCUGAGAGAUUAACA,0.121 ± 0.013
8,UUCACUGUCUCCUUCACUGAGAGAUUAACA,0.393 ± 0.032
9,AUCGCUGUCACCUUCUCUGAGAGAUUAACA,0.825 ± 0.042
10,UUCACUGUCACCUUGUCUGAGUGAUUAACA,0.0394 ± 0.0054
11,AUCACUGCCACCUUCUCUGAGAGAUUAACA,0.773 ± 0.044
12,UAGUGUGUCACCUUGUCUGAGAGAUUUUGA,0.00982 ± 0.0057
13,UAGUGUGUCACCUUCUCUGAGACUUUAUGA,0.00826 ± 0.0044
14,UAGUGACUCACCUUCUCUGAGAGAAUAAGA,0.02 ± 0.0073
15,UACACUGUCACCUUCUCCGAGAGAUUAACA,0.351 ± 0.051
16,UACACUGUCACCAUCUCUGAGAGAUUAACA,0.532 ± 0.044
17,UACACGUGUCACCUUCUCUGAGAGAUUAACA,0.563 ± 0.026
18,AUCACUGUCACCUGCUCUGAGAGAUUAACA,0.673 ± 0.026
19,AUCACUGUCACCUCUCUCUGAGAGAUUAACA,0.515 ± 0.031
20,UAGACUGUCAUCUUCUCUGAGAGAUUAACA,0.848 ± 0.051
21,UUCACUAGUCACCUUCUCUGAGAGAUUAACA,0.708 ± 0.032
22,UUCACUGUGACCUUCUCUGAGAGAUUAUGA,0.119 ± 0.021
23,UAGACUGUCACCAUCUCUGUGAGAUUAACA,0.155 ± 0.013
24,UACAGUGUCAGCUUCUCUGAGAGAUUAACA,0.622 ± 0.028
25,UUCACUGUCACCUUCUCUGAGAGAUUAACA [g2:g29:cont:t1A],0.717 ± 0.03

row,Sequence,pre-steady-state target cleavage rate
1,UAGUCUGUCACCAUCUCUGAGAGAUUAACA,0.667 ± 0.038
2,UACACUGUCACCUUCACUGUGAGAUUAACA,0.116 ± 0.015
3,AUCUCUGUCACCUUCUCAGAGAGAUUAACA,0.245 ± 0.024
4,UUCACUGUCACUUUCUCUGAGAGAUUAACA,0.691 ± 0.026
5,UUCACUGUCACCUUGCUCUGAGAGAUUAACA,0.747 ± 0.11
6,UAGUGACAGUGGAAGUCUGAGACAUAAACA,< 0.0001
7,UACACUCGUCACCUUCUCUGAGAGAUUAACA,0.77 ± 0.035
8,AUCACUGUCACCUUGCUCUGAGAGAUUAACA,1.1 ± 0.18
9,UAGACUGUCACCUCUCUCUGAGAGAUUAACA,0.409 ± 0.044
10,UUCACUGUCACCAUCUCUGUGAGAUUAACA,0.215 ± 0.015
11,AUCACCGUCACCUUCUCUGAGAGAUUAACA,0.67 ± 0.026
12,UAGUGACUCACCUUCUCUGACAGAUUAACA,0.393 ± 0.048
13,UAGUGAGUCAGCCUUCUCUGAGAGAUUAACA,0.176 ± 0.02
14,AUCAGUGUCAGCUUCUCUGAGAGAUUAACA,0.734 ± 0.034
15,UAGUGACAGUCCCUUCUCUGAGAGAUUAACA,0.611 ± 0.046
16,AACACUCUCACCUUCUCUGAGAGAUUAACA,0.564 ± 0.035
17,AUCACUGUCACCUUUCUGAGAGAUUAACA,0.532 ± 0.025
18,UAGUGACUCACCUUCUCUGACACAUUAACA,0.00928 ± 0.0035
19,UAGACUGUCAACCUUCUCUGAGAGAUUAACA,0.282 ± 0.023
20,AUCACUGUCACCUUCUCUGAGAAUUAACA,0.366 ± 0.11
21,AUCACUGUCACCUUCUCUGAGAGAUUAACA [g2:g30:cont:t1A],0.734 ± 0.035
22,UAGACUUUCACCUUCUCUGAGAGAUUAACA,0.612 ± 0.033
23,UAGUCUGUCACCUUCUCAGAGAGAUUUUGA,0.0587 ± 0.02
24,UAGUGAGUCACCUUCUCUGAGAGAAUAUCA,0.124 ± 0.041
25,AUCACUGUCAACUUCUCUGAGAGAUUAACA,0.793 ± 0.045

row,Sequence,pre-steady-state target cleavage rate
1,AUCACUUUCACCUUCUCUGAGAGAUUAACA,0.622 ± 0.027
2,UAGACUGUCAUCCUUCUCUGAGAGAUUAACA,0.262 ± 0.023
3,AUCACUGUCACCUUCUCUGAGAGAUUAACG [g2:g30:cont:t1G],0.713 ± 0.037
4,UUCACUGUCACCUGCUCUGAGAGAUUAACA,0.645 ± 0.031
5,AUCCUGUCACCUUCUCUGAGAGAUUAACA,0.744 ± 0.052
6,AUCACUAGUCACCUUCUCUGAGAGAUUAACA,0.724 ± 0.04
7,UAGUGACUCACCUUCUCAGAGAGAUAAACA,0.027 ± 0.0057
8,UAGACUGUCAGCCUUCUCUGAGAGAUUAACA,0.231 ± 0.024
9,UACACUGGCACCUUCUCUGAGAGAUUAACA,0.453 ± 0.12
10,UAGAGACUCACCUUCUCUGAGAGAUUAUGA,0.0764 ± 0.014
11,UAGUGAGUCACCUUGCUCUGAGAGAUUAACA,0.332 ± 0.07
12,UACACUCUCACCUUCUCUGUGAGAUUAACA,0.141 ± 0.014
13,AUCACUGUCACCUUCUCUGAGAGUAAAACA,0.125 ± 0.024
14,UUCUGAGUCACCUUCUCUGAGAGAUUAACA,0.657 ± 0.059
15,UACACGUCACCUUCUCUGAGAGAUUAACA,0.737 ± 0.043
16,UUCACUGUCACCUUCUCUGUGAGAUUUACA,0.158 ± 0.027
17,UAGUCUGUCACCUUCACUGAGAGAUUAACA,0.39 ± 0.02
18,UACAGUGUCACCAUCUCUGAGAGAUUAACA,0.592 ± 0.036
19,AUCAGCUGUCACCUUCUCUGAGAGAUUAACA,0.792 ± 0.043
20,UAGUGACUCACCUUCUCUCAGAGAUAAACA,0.0156 ± 0.0032
21,UACACUGUCACCUUCUCUGAGAGAUUAACA [g2:g28:cont:t1A],0.563 ± 0.039
22,AUCACUGUCAGCUUCUCUGAGAGAUUAACA,0.802 ± 0.044
23,UAGAGAGUCACCUUCUCUGAGAGAUUAACA,0.797 ± 0.035
